# Screens: PubChem, several laboratories
# The list is not random: actives were taken first. Their share in the collection is about 3.6%.
# BoNT A protease: blocks Botulinum neurotoxin A light chain protease. multiplex microsphere protease substrate cleavage, flow cytometry. inhibition, % at 10 µM. 360,000 tested, 0.17% active; further: plate controls were buffer without enzyme for full effect and enzyme alone for no effect
# BJeLR lethal: BJeLR cell viability loss | BJeLR (HRASV12) viability, CellTiter-Glo ATP luminescence, 48 h | inhibition, % (test concentration not listed) | 300,000 tested, 0.17% active | AID 1554; in the data active means inhibition above about 50%; inconclusive means no clear call, values can overlap the other calls
# SARS 3CLpro inh-1: SARS-CoV 3CLpro protease inhibition; 290,000 tested, 0.14% active; inhibition, % at 6 µM; recombinant SARS-CoV 3CLpro, quenched FRET peptide cleavage; in the data active means inhibition above about 12%
# Autofluor counter: flagged as autofluorescent in microsphere protease counterscreen. 360,000 tested, 3.1% active. compound autofluorescence counterscreen, microsphere flow cytometry; active compounds read high. fluorescence intensity (concentration not given with the values); in the data active means fluorescence intensity above about 16000; inconclusive means no clear call, values can overlap the other calls
# Anthrax LF prot: anthrax lethal factor protease inhibition; multiplex microsphere protease cleavage assay, LF; inhibition, % at 10 µM; P15917; 360,000 tested, 0.12% active; further: plate controls were buffer without enzyme for full effect and enzyme alone for no effect
# Target sequence (P15917 whole entry, looked up): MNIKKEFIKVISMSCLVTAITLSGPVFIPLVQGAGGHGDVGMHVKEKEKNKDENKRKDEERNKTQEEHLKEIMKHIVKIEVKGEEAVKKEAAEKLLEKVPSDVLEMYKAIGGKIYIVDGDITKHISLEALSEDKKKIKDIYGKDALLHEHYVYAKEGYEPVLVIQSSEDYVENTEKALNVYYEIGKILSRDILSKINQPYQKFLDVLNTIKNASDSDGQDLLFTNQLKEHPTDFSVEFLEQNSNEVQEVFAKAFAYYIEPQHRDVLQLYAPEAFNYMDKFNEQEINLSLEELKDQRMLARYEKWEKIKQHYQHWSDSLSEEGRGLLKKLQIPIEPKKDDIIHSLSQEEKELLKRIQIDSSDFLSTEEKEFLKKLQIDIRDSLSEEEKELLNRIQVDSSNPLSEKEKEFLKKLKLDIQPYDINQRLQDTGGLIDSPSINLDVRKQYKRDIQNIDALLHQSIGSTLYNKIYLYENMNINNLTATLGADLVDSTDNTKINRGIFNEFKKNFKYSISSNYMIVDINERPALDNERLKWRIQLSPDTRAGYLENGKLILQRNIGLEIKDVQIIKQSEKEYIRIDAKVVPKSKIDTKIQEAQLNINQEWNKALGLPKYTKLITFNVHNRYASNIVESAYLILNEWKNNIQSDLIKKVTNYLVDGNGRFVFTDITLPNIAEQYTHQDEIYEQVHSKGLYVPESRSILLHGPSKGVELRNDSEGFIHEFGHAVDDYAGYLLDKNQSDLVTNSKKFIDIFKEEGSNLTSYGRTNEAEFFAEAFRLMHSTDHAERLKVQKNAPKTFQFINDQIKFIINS
# BoNT-F LC inh: blocks Botulinum neurotoxin F light chain protease; Multiplex microsphere protease cleavage assay, flow cytometry; 360,000 tested, 0.22% active; AID 588497; inhibition, % at 10 µM; in the data active means inhibition above about 35%, passing the limit was not always enough; inconclusive means no clear call, values can overlap the other calls; further: plate controls were buffer without enzyme for full effect and enzyme alone for no effect
# SARS 3CLpro inh-2: confirmation of SARS coronavirus 3C-like protease inhibitors | QFRET protease activity assay, 3CLpro | AID 1879 | inhibition, % at 6 µM | 380 tested, 36% active | shares compounds with SARS 3CLpro inh-1; in the data active means inhibition above about 13%
# BoNT-A LC CP1: inhibitors of Botulinum neurotoxin A light chain protease; shares compounds with BoNT-F LC inh; inhibition, % at 10 µM; multiplex microsphere protease assay, flow cytometry; AID 602139; 720 tested, 3% active; in the data active means inhibition above about 32%
# BoNTF LC inh 1: BoNT/F light chain protease inhibition; multiplex microsphere protease cleavage assay, flow cytometry; shares compounds with BoNT-F LC inh; inhibition, % at 10 µM; AID 602140; 720 tested, under 10 active; call rule not given here
# Anthrax LF CP1: inhibitors of Bacillus anthracis lethal factor protease | inhibition, % at 10 µM | AID 602142 | multiplex microsphere protease cleavage assay, LF | shares compounds with BoNT-F LC inh | 720 tested, under 10 active; call rule not given here
# * hit, by the source's call; i = inactive; ? = inconclusive; . = no result shown; + = active, no number. Unless noted, no stated cut-off is given here; in the data, active means inhibition above about 30%; inconclusive means no clear call, values can overlap the other calls; inactive means below that.
SMILES,BoNT A protease,BJeLR lethal,SARS 3CLpro inh-1,Autofluor counter,Anthrax LF prot,BoNT-F LC inh,BoNT-A LC CP1,BoNTF LC inh 1,Anthrax LF CP1,others
Cc1ccc(C(=O)Nc2ccccc2C(=O)O)cc1S(=O)(=O)Nc1ccccc1,.,-4,5,.,.,.,0,-2,-5,
O=C(c1ccccc1F)c1cn(Cc2ccc(F)cc2)c2ccccc12,0,1,-2,2365,2,-4,.,.,.,
O=C(Nc1ccc(S(=O)(=O)Nc2ccccn2)cc1)c1cccc(Cl)c1,-2,0,1,3864,-4,36*,0,-3,-2,
COc1ccc(N2C(=O)CC(Sc3nc4ccccc4s3)C2=O)cc1 (stereo not given),-1,-6,8,4550,-4,-2,.,.,.,
Cc1ccc(OCC(=O)NNc2c3ccccc3nc3ccccc23)cc1,0,20,-5,2128,-3,-6,.,.,.,
CCOC(=O)C1CCN(C(c2cc3ccc(C)c(C)c3[nH]c2=O)c2nnnn2C2CCCCC2)CC1 (stereo not given),33*,-6,7,60118*,12,38*,-2,-5,-4,
COC(=O)c1cc(S(=O)(=O)N2CCN(Cc3ccccc3)CC2)cn1C,0,7,3,6297,-2,-5,.,.,.,
O=C(Nc1c2c(nn1-c1cccc(Cl)c1)CS(=O)(=O)C2)c1ccc2c(c1)OCO2,1,-2,13*,4297,-2,-2,.,.,.,SARS 3CLpro inh-2=1
COc1c2c(c(OC)c3ccccc13)[C@]1(OC2)O[C@H](CCO)C[C@H](O)[C@H]1O,0,.,.,6035,-2,1,.,.,.,
Cc1nnc(SCC(=O)NC(C)(C)C)n1C1CCCCC1,3,0,3,2608,0,40*,3,12,1,
Cc1ccc(C(=O)NC(C#N)=C(Cl)Cl)cc1,.,13,13*,.,.,.,.,.,.,SARS 3CLpro inh-2=1
O=C(O)Cn1c(-c2cscn2)nc2ccccc21,0,-9,1,4413,-2,-1,.,.,.,
Cc1nc2cc(F)ccc2n1C1CCN(Cc2nnnn2CCc2ccccc2)CC1,1,-10,-3,4226,-2,42*,0,1,1,
c1ccc(-c2cn3nc(-c4ccccc4)c(-c4ccccc4)nc3n2)cc1,76*,1,1,5284,46*,24,62*,11,28,
CCOc1ccc(C(=O)Nc2c3c(nn2-c2ccc(F)cc2)CS(=O)C3)cc1 (stereo not given),0,11,4,4478,-1,-13,.,.,.,
O=C(NN1C(=O)/C(=C/c2ccc(O)cc2)SC1=S)c1ccccc1O,-2,1,13*,4476,12,?,.,.,.,SARS 3CLpro inh-2=-2
COc1ccc(Br)cc1CN(C)CC(=O)NCCc1ccc(S(N)(=O)=O)cc1,1,4,2,5569,-3,-2,.,.,.,
COc1ccc2cc(C(c3nnnn3CCc3ccccc3)N3CCC(O)CC3)c(=O)[nH]c2c1 (stereo not given),30*,.,0,38811*,15,+,2,-5,-8,
CCC1(C)COC(C)(CC(=O)NNC(=O)Nc2ccccc2)OC1 (stereo not given),0,2,-4,4074,-4,0,.,.,.,
O=C(NCc1cccc(Cl)c1)N1CCN(S(=O)(=O)c2ccccc2F)CC1,6,2,-6,3551,-7,69*,0,-7,4,
CN1C2=NCCN2C(=O)c2ccccc21,-1,0,-1,9712,-3,-8,.,.,.,
CC(C)(C)OC(=O)C[C@H]1C/C=C\C[C@H](CC(=O)NCCO)C(=O)N2CCC[C@@H]2COC1=O,0,.,.,3793,-6,2,.,.,.,
O=C1c2[nH]nc(-c3ccccc3O)c2C(c2ccccc2)N1Cc1ccco1 (stereo not given),-1,3,3,6952,-8,-13,.,.,.,
CCc1c(C)nc2c(C#N)c[nH]n2c1=O,3,-4,-1,8422,3,7,.,.,.,
Cc1ccc(C)c2[nH]c(=O)c(C(c3nnnn3C3CCCC3)N3CCOCC3)cc12 (stereo not given),-3,4,-4,25756*,-1,-4,0,-1,-1,
SMILES,BoNT A protease,BJeLR lethal,SARS 3CLpro inh-1,Autofluor counter,Anthrax LF prot,BoNT-F LC inh,BoNT-A LC CP1,BoNTF LC inh 1,Anthrax LF CP1,others
CC(C)CC(=O)NC(c1ccccc1Cl)c1c(O)ccc2ccccc12 (stereo not given),1,1,13*,2067,-1,3,.,.,.,SARS 3CLpro inh-2=2
C[C@H](CO)N1C[C@H](C)[C@@H](CN(C)CC2CCCCC2)Oc2ccc(NC(=O)Cn3cnnn3)cc2C1=O,0,.,.,4176,-12,10,.,.,.,
CCOC(=O)c1cnn(CCOC(=O)C(C)(C)C)c1NC(=O)C(C)(C)C,36*,-2,1,9307,-25,43*,0,-2,-3,
COc1ccc(C(=O)Nc2ccc3c(c2)nc2n3CCSC2)cc1,7,1,2,4353,2,38*,0,-1,-5,
Cn1cc(C(=O)NC2CCCCC2)c(=O)c2cc(S(=O)(=O)N3CCCC3)ccc21,-1,-8,-7,8988,9,-6,.,.,.,
O=C(Nc1ccccc1-c1ccccc1)c1ccc(Br)o1,-4,3,0,?,-22,-55,.,.,.,
Cc1cccc(C(C)(C)C)c1OCCOCCN1CCCC1,4,5,3,2192,0,38*,1,-2,-2,
O=C(CN1CCOCC1)Nc1ncc(Cc2ccccc2Cl)s1,1,-8,6,7842,3,6,.,.,.,
COc1cccc(C(=O)NCc2ccc3c(c2)cc(C)n3C)c1,75*,1,-5,1285,-50,-83,3,-3,-1,
O=C(N/N=C\c1c(O)ccc2ccccc12)c1cncc(Br)c1,42*,13,29*,3289,8,26,.,.,.,SARS 3CLpro inh-2=26*
CN(CCCNC(=O)C1CCC(=O)N1Cc1ccc(F)cc1)c1ccccc1 (stereo not given),13,9,-1,4957,22,11,.,.,.,
CCc1ccc(S(=O)(=O)Nc2cccc(-c3ccc4nnc(C)n4n3)c2)s1,-2,-4,.,5350,-3,-10,.,.,.,
CN(C)/C=N/c1nc(-c2ccc3ccccc3c2)cs1,-4,-9,2,3768,-4,2,.,.,.,
O=C(CC1C(=O)NCCN1C(=O)Nc1ccccc1)Nc1ccc(F)cc1 (stereo not given),-10,-1,3,4628,-8,?,.,.,.,
CCC(C)N(C(=O)CSc1nc2ccc(OC)cc2[nH]1)C1CCS(=O)(=O)C1 (stereo not given),-8,-5,.,?,-6,-26,.,.,.,
